Experimental data: PubChem BioAssay AID1259418 (Broad Institute, 2018)
About 840 (25%) of roughly 3,400 compounds were called active. Not shown: some 11% with an inconclusive outcome. These entries were drawn from the full list. Results with a measured potency or affinity are listed apart. A number with no mark means an inactive call.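 Rule for the calls: active = fitted half-maximal concentration of signal decrease at or below twice the sample's top tested concentration; inconclusive = flat curve between -70 and -30 percent, or poor fit; inactive = flat within 30 percent, signal rise, or potency above limit.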

experiment: inhibitors of Toxoplasma growth in IFN-γ-primed HeLa – cell-based, ME49Luc, luciferase, 72 h, dose response (AID 1259418); settings: T. gondii ME49Luc in IFN-y HeLa, hits give low values, -100% = high-dose IFN-γ control wells; at 19.5 µM unless noted

Row | SMILES | max activity
1 | O=C(CC1N=C2c3ccccc3N=C(SCc3cc(=O)n4cc(Cl)ccc4n3)N2C1=O)NC1CCCCC1 (configuration not stated) | 36.6% [at 10 µM]
2 | FC(F)(F)c1cccc(N2CCN(c3nc(-c4ccc(Cl)cc4)nc4ccccc34)CC2)c1 | -11.2% [at 0.16 µM]
3 | Cc1cccc(NC(=O)N2CCN(Cc3nc(-c4cccc(Cl)c4)oc3C)CC2)c1 | 12.6%
4 | CCc1ccccc1NC(=O)N1CCN(Cc2nc(-c3cccc(Cl)c3)oc2C)CC1 | 17.6% [at 10 µM]
5 | Cc1ccc(Cl)cc1NC(=O)N1CCN(Cc2nc(-c3cccc(Cl)c3)oc2C)CC1 | 11.1% [at 10 µM]
6 | Cc1oc(-c2cccc(Cl)c2)nc1CN1CCN(C(=O)Nc2cccc(Cl)c2)CC1 | 10.8% [at 0.35 µM]
7 | CCc1nc(OCC(=O)Nc2cc(C)ccc2C)c2ccccc2n1 | 10.4% [at 2.6 µM]
8 | Cc1ccc(CC(=O)N2CCC3(CC2)Nc2cc(F)ccc2-n2cccc23)cc1 | -4.79% [at 0.35 µM]
9 | CC(C)NC(=O)N1CC[C@@H]2[C@H]1c1cc(-c3ccc(F)cc3)ccc1N(C)[C@H]2CO | -31.5%
10 | CN1c2ccc(C#Cc3cccnc3)cc2[C@@H]2[C@@H](CCN2C(=O)c2cccc(F)c2)[C@H]1CO | 11.4%
11 | CC(C)NC(=O)N1CC[C@@H]2[C@@H](CO)N(C)c3ccc(-c4ccc(F)cc4)cc3[C@@H]21 | 26.2% [at 5 µM]
12 | COc1ccc2c(c1)NC1(CCN(C(=O)c3ccccc3F)CC1)c1cccn1-2 | 8.8% [at 5 µM]
13 | Fc1ccc(N2CCN(c3nc(-c4ccc(Cl)cc4)nc4ccccc34)CC2)cc1 | 8.24%
14 | CCCCC(=O)Nc1ccc(-c2nc(-c3ccc(C)cc3C)co2)cc1 | 37.3% [at 10 µM]
15 | O=S(=O)(c1cccs1)N1CCC2(CC1)NCCN=C2NCc1ccccc1Cl | -8.05% [at 1.35 µM]
16 | Cc1ccc(S(=O)(=O)N2CCC3(CC2)NCCN=C3NCc2ccccc2F)c(C)c1 | -12.4%
17 | O=C(NCCc1csc(-c2ccccc2)n1)[C@H]1CCCN1C(=O)Cc1ccc(F)cc1 | -17.3% [at 0.16 µM]
18 | CCc1nc(OCC(=O)Nc2ccc(C)cc2C)c2ccccc2n1 | 12.9% [at 10 µM]
19 | Cc1cc(C)cc(NC(=O)Nc2ccc(-c3nc(-c4ccccc4)co3)cc2)c1 | 19.9% [at 1.35 µM]
20 | Cc1ccc(-c2nc(Cn3nnc(-c4nc(-c5ccc(OC(C)C)cc5)no4)c3C)c(C)o2)cc1 | 12.6% [at 0.16 µM]
21 | Cc1cc(C)cc(NC(=O)N2CCN(Cc3nc(-c4ccccc4C)oc3C)CC2)c1 | 8.24% [at 1.35 µM]
22 | Cc1ccc(Cl)cc1NC(=O)Nc1ccc(-c2nc(-c3ccccc3)co2)cc1 | -20.1% [at 0.16 µM]
23 | Cc1ccc(-c2nc(Cn3nnc(-c4nc(-c5cccc(F)c5)no4)c3C)c(C)o2)cc1 | 3.99%
24 | Cc1ccc(C)c(-c2coc(-c3ccc(NC(=O)NCCc4ccccc4)cc3)n2)c1 | 29.4%

Row | SMILES | max activity
25 | OC[C@H]1[C@@H](c2ccc(C#Cc3ccccc3F)cc2)[C@@H]2CN(CC3CCOCC3)CCCCN12 | 9.11% [at 1.2 µM]
26 | C[C@H]1[C@H](NC(=O)/C(=N\OC(C)(C)C(=O)O)c2csc(N)n2)C(=O)N1S(=O)(=O)O | 14% [at 21 µM]
27 | COc1ccc2c(c1)NC1(CCN(C(=O)Cc3ccccc3C)CC1)c1cccn1-2 | -9.29% [at 0.16 µM]
28 | CCc1nc(OCC(=O)Nc2ccc(C)cc2Br)c2ccccc2n1 | -11.9% [at 2.6 µM]
29 | COc1ccc(CCNc2nc(SCc3ccc(F)cc3)nc3ccccc23)cc1OC | -14.5% [at 5 µM]
30 | CCOC(=O)C(=O)Nc1ccc(-c2nc(-c3ccccc3)co2)cc1 | 10.7% [at 5 µM]
31 | Cc1ccc(-c2nc(Cn3nnc(-c4nc(-c5cccc(Br)c5)no4)c3C)c(C)o2)cc1 | 7.23% [at 0.16 µM]
32 | CCOc1ccc(C(=O)N2CCC(C(=O)NCCc3csc(C)n3)CC2)cc1 | 13.7%
33 | Cc1ccc(C)c(-c2coc(-c3ccc(NC(=O)Cc4cccs4)cc3)n2)c1 | 19.4%
34 | O=C(CC1N=C2c3ccccc3N=C(SCc3cc(=O)n4ccccc4n3)N2C1=O)NCc1ccc(F)cc1 (configuration not stated) | 17.7% [at 2.6 µM]
35 | COc1ccc(CCC(=O)N2CCC3(CC2)Nc2cc(F)ccc2-n2cccc23)cc1 | 14.7% [at 0.68 µM]
36 | O=C(Nc1ccc(-c2nc(-c3cccc(Br)c3)co2)cc1)Nc1ccc2c(c1)OCCO2 | 9.52% [at 0.16 µM]
37 | Cc1ccc(-c2nc(CN3CCN(C(=O)Nc4cccc(C)c4C)CC3)c(C)o2)cc1 | 12.5% [at 10 µM]
38 | COc1ccc(CNc2nc(-c3ccc(OC)cc3)nc3ccccc23)cc1 | -17.8% [at 10 µM]
39 | CN(CCNc1nc(-c2ccc(Cl)cc2)nc2ccccc12)C1CCCCC1 | -24.3% [at 2.6 µM]
40 | CCCCNc1nc(-c2ccc(OC)cc2)nc2ccccc12 | 22.7%
41 | COc1ccc(-c2nc(NCc3ccccc3)c3ccccc3n2)cc1 | 16.2%
42 | CCCNc1nc(-c2ccc(OC)cc2)nc2ccccc12 | -34.8% [at 0.35 µM]
43 | COc1ccc(-c2nc(NCCC(C)C)c3ccccc3n2)cc1 | -29.2% [at 0.68 µM]
44 | COc1ccc(-c2nc(NCCN(Cc3ccco3)C3CCCC3)c3ccccc3n2)cc1 | -27.6% [at 2.6 µM]
45 | COc1ccc(-c2nc(NCCCc3ccccc3)c3ccccc3n2)cc1 | -17% [at 1.35 µM]
46 | Cc1ccc2[nH]cc(CCNC(=O)c3cc(-c4ccccn4)nc4ccccc34)c2c1 | 11.1%
47 | CCCCN(C)C(=O)Cn1c(=O)c(S(=O)(=O)c2ccccc2)cc2ccccc21 | 11.6%
